Screening data deposited in PubChem BioAssay by National Center for Advancing Translational Sciences (NCATS).
Shown are actives, neighbours in structure and some others; about 19% of the full set was active somewhere.
DT40 TDP1 CPT = qHTS for Inhibitors of human tyrosyl-DNA phosphodiesterase 1 (TDP1): qHTS in cells in presence of CPT; hit rate 12% among 420,000; chicken DT40 Tdp1-/-;hTDP1 cells + 20 nM CPT, ATP luminescence, 48 h; Potency, µM (top dose mostly 46.2 µM), for the others: at the highest dose activity change, negative = growth inhibition, hits mostly inhibitors; further: potency means the concentration at half of the fitted maximal effect; nearly all actives have a fitted effect of over 55% in size
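Chicken DT40 Tdp1-/- cells stably complemented with human TDP1 were seeded at 400 cells/well in medium containing 20 nM camptothecin, exposed to pin-transferred compounds, and grown at 37 °C for at least 48 hr. Viability was read as ATP luminescence.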
DT40 TDP1 no CPT = qHTS for Inhibitors of human tyrosyl-DNA phosphodiesterase 1 (TDP1): qHTS in cells in absence of CPT; DT40 Tdp1-/- hTDP1 cells, no CPT, ATP luminescence, 48 h; Potency, µM (doses to about 46.2 µM), without a hit: at the highest dose activity change, negative = growth inhibition, hits mostly inhibitors; hit rate 15% among 420,000; further: potency means the concentration at half of the fitted maximal effect; nearly all actives have a fitted effect of over 55% in size
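Growth kinetics read by CellTiter-Glo luminescence after ≥48 hr at 37 °C. Cells: DT40 Tdp1-/- stably carrying human TDP1, 400 per well, compound exposure in the absence of CPT (DMSO vehicle).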
HT1080 IDH1KD tx = qHTS for induction of synthetic lethality in tumor cells producing 2HG: qHTS for the HT-1080-IDH1KD cell line | hit rate 2% among 360,000 | Potency, µM (highest dose often 46.1 µM), inactives show top-dose activity, negative = toxicity, hits mostly cytotoxic | HT-1080 IDH1 knockdown viability, ATP luminescence, 48 h;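 further: potency means the concentration at half of the fitted maximal effect; 0% = DMSO wells and -100% = cell-free medium wells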
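% activity derives from luminescence (CellTiter-Glo), normalised to DMSO and no-cell wells. HT-1080-IDH1KD cells, 750/well, had 48 h compound exposure at 37 °C.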
IL1B secr inh = qHTS for Inhibitors of Inflammasome Signaling: IL-1-beta AlphaLISA Primary Screen; THP-1 LPS/ATP IL-1B secretion, AlphaLISA, 16 h; hits give low values; activity change, % at 57.5 µM; hit rate 4.7% among 360,000; in the data active means activity change below about -50%; inconclusive means mostly about -30% to -49%
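Secreted IL-1B measured by AlphaLISA bead assay after 16 h compound exposure of THP-1 cells; compounds (final up to 57.5 uM) added 1 h before LPS (250 ng/mL) and ATP (1.25 mM) stimulation; lower signal means less secretion.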
HT1080-NT tox = qHTS for induction of synthetic lethality in tumor cells producing 2HG: qHTS for the HT-1080-NT fibrosarcoma cell line. HT-1080-NT fibrosarcoma viability, CellTiter-Glo ATP luminescence, 48 h. Potency, µM (top dose mostly 46.1 µM), for inactives: at the highest dose activity, negative = less viability, hits mostly cytotoxic. hit rate 1.6% among 360,000. AID 686970, 2013;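 further: NT is the 2HG producing partner of a matched IDH1 knockdown line; potency means the concentration at half of the fitted maximal effect; 0% = DMSO-treated cells and -100% = media-only wells without cells; nearly all actives have a fitted effect of over 55% in size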
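Read-out is CellTiter-Glo luminescence after 10 minutes at room temperature, following 48 hours' compound treatment of HT-1080-NT cells (750 cells/well, RPMI, 5% FBS, 37 degrees C).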
The depositor's hits bear a star; ? = inconclusive; / = no result given; [ ] = remark or other dose. Unless noted, the call rests on the fitted dose curve; in most records, active means well fitted curve in the direction sought with a large enough effect; inconclusive means small, poorly fitted or top-dose-only effect, or another doubt; inactive means no such curve, though single readings can be large; an effect the other way counts as inactive or inconclusive. Unless noted, on the % scale 0 is the no-effect control and ±100 the full control effect.

SMILES | DT40 TDP1 CPT | DT40 TDP1 no CPT | HT1080 IDH1KD tx | IL1B secr inh | HT1080-NT tox
O=C(Nc1ccc2c(c1)CCC2)C1CCN(c2c3c(nc4ncnn24)CCC3)CC1 | 23µM* | 21µM* | ? | -18 | ?
N=c1c2c(-c3ccccc3)c(-c3ccccc3)n(Cc3ccco3)c2ncn1Cc1ccco1 | 9.2µM* | 6.5µM* | 21µM* | -6 | 16µM*
CCC(Sc1nc2n[nH]c(C)c2c(=N)n1-c1cc(Cl)ccc1C)C(=O)N1CCOCC1 (configuration not stated) | ? | 12µM* | ? | -14 | -21%
COc1cc(C#Cc2c(-c3cncn3C)n(C)c3ccc(-c4ccc(OC)c(OC)c4)cc23)cc(OC)c1 | ? | ? | ? | -12 | -22%
COc1ccccc1CNC(=O)c1csc(Cc2ccc(Cl)cc2)n1 | ? | ? | -13% | -11 | -16%
COc1ccc(S(=O)(=O)CCC(=O)N2CCN(c3ccc(F)cc3)CC2)cc1 | 21µM* | 26µM* | 6% | -1 | 16%
O=C(O)COc1ccc(/C=C/c2nc3ccc([N+](=O)[O-])cc3s2)cc1 | ? | ? | 6% | 0 | ?
c1cnn2c(-c3ccc4c(c3)CCO4)cnc2c1 | 10µM* | 9.2µM* | 4% | -1 | 1%
C[C@H](CO)N1C[C@H](C)[C@@H](CN(C)Cc2ccc3c(c2)OCO3)Oc2cc(Br)ccc2S1(=O)=O | 21µM* | 7.3µM* | -26% | 27 | 13%
CC(C)C[C@H]1CNC(=O)C(=O)N1C[C@@H]1CCCN1C[C@H](Cc1ccccc1)N1C[C@H](Cc2ccccc2)N(CC2CCCCC2)C(=O)C1=O | ? | -30% | 9% | -30 | 11%
O=C(Cn1c(-c2ccccc2)c[n+]2ccsc12)c1ccccc1 | 21µM* | ? | -10% | 46 | -8%
O=C(NC(Cc1c[nH]c2ccccc12)C(=O)O)c1cccc(S(=O)(=O)N2CCCCC2)c1 (configuration not stated) | 2% | 2% | -1% | 14 | -2%
CCCCCn1nc(C(=O)OCc2nnc(-c3ccccc3)o2)c2ccccc2c1=O | 19% | 0% | 5% | 6 | 2%
COc1ccc(NC(=O)Cn2cc(C(=O)c3ccccc3)c(=O)c3cc(OC)ccc32)c(OC)c1 | -10% | -2% | / | / | /
CC1(O)CC(C)(C)C(C#N)C(=O)N1 (configuration not stated) | -12% | 1% | 16% | -13 | 13%
O=[N+]([O-])c1ccc2nc(N3CCCC3)sc2c1 | ? | 18µM* | 2% | -6 | 13%
CC(C)(C)c1ccc(CC(=O)N2CCC2(C)C(=O)NS(=O)(=O)c2ccc(F)cc2F)cc1 (configuration not stated) | -6% | -5% | 6% | -51* | 29%
COC(=O)c1ccc(-n2c(C)cc(C(=O)CSc3ccc(NC(C)=O)cc3)c2C)cc1 | ? | 23µM* | -10% | -21 | -4%
C#CCOCCOCCOCCNc1nc(N2CCN(C(=O)CCCCCCCCCCNC(=O)[C@H]([C@@H](C)CC)n3cc(CCCCCN)nn3)CC2)nc(N2CCN(C(=O)CCCCCCCCCCNC(=O)[C@H](CO)n3cc(CCCCCN)nn3)CC2)n1 | ? | ? | ? | -83* | ?
COc1cc(NC(=O)c2ccccc2)c(OC)cc1NC(=O)Cc1ccc(Br)cc1 | ? | ? | -2% | -17 | 1%
CC(=O)C1=C(C)N2CCN=C2S1 | -15% | -10% | -1% | 7 | 15%
Cc1nn(CCCC(=O)Nc2cccnc2Cl)c(C)c1[N+](=O)[O-] | -6% | -2% | 6% | 33 | -3%
COCOCCn1cc(CN2CCS(=O)(=O)N(Cc3ccc(-c4ccc(Cl)cc4)cc3)C(C)C2=O)nn1 (configuration not stated) | 23µM* | 21µM* | -10% | -15 | -21%
COc1cc(-c2cc(C)c3c(OC)ccc(OC)c3n2)cc2c1OCCN(C(=O)C(C)c1n[nH]c(=O)c3ccccc13)C2 (configuration not stated) | -10% | -5% | / | / | /
CC(C)=CCN1CCC(n2nccc2NC(=O)c2ccccc2Cl)CC1 | -26% | 21µM* | -6% | ? | -1%
SMILES | DT40 TDP1 CPT | DT40 TDP1 no CPT | HT1080 IDH1KD tx | IL1B secr inh | HT1080-NT tox
Cc1cccc(C)c1NC(=O)C(c1ccccc1)n1c(=O)c(-c2cc3ccccc3[nH]2)nc2ccccc21 (configuration not stated) | 16µM* | 15µM* | ? | 6 | ?
COc1ccccc1N/C(N)=N/c1nc(C)cc(C)n1 | ? | ? | -3% | -8 | -12%
O=[N+]([O-])c1ccc(O)c(C2CCCCC2)c1 | ? | ? | 16µM* | ? | 15µM*
CC(C)CCSc1cc(NCCO)c([N+](=O)[O-])c2nonc12 | ? | ? | 18µM* | 1 | ?
Cc1[nH]c2ccccc2c1/C=C/c1ccnc2ccccc12 | 5.6µM* | 2.8µM* | / | / | /
O=C(NC(=S)Nc1cccc(Cl)c1N1CCOCC1)c1cccs1 | ? | 26µM* | -2% | 2 | -6%
COc1ccc(Nc2c(C)cccc2C)cc1 | -11% | -11% | 5% | -1 | 7%
COc1ccc(CC(=O)NCC(=O)Nc2ccccc2Br)cc1 | -8% | -23% | ? | -11 | -30%
Cc1ccc(-c2c(C(=O)N3CCN(c4cccc(C)c4C)CC3)oc(=O)c3ccccc23)cc1 | ? | 21µM* | / | / | /
CC1CC=CCC1(CO)CO (configuration not stated) | 4% | 3% | -2% | 8 | 1%
O=c1c(-c2cc3ccccc3[nH]2)nc2ccccc2n1C(CCc1ccccc1)c1nc2ccccc2[nH]1 (configuration not stated) | ? | 18µM* | ? | -22 | ?
Cc1cc(C)c(OCC(=O)Nc2ccccc2N2CCOCC2)c(C)c1 | 14µM* | 22µM* | ? | -11 | -11%
COc1ccccc1CNC(=O)c1cc(C)nc2ccccc12 | -30% | ? | 0% | 7 | 1%
O=S(=O)(/N=C(\c1ccccc1F)N1CCCCC1)c1ccccc1 | 8% | 5% | 12% | 8 | 11%
O=C(Cc1cnc2ncnn2c1)N1CCc2c([nH]c3ccccc23)C1c1ccccn1 (configuration not stated) | -1% | -7% | -2% | 0 | -13%
Cc1ccc(C(C)C)c(OCCCCN2CCNCC2)c1 | 15µM* | 16µM* | -9% | -58* | -14%
COCCSc1ccccc1C(=O)N1CCc2ccccc21 | -13% | -28% | -5% | 12 | -1%
CCOC(=O)C(=O)N1CCN(c2cc3c(cc2[N+](=O)[O-])n(C)c(=O)n3C)CC1 | -7% | -2% | 3% | 25 | 7%
